From PubChem BioAssay (NCI)
Compounds without any hit were thinned out: in the full panel of roughly 83,000, 20% have a hit.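 Cell lines were cultured in 96-well plates, exposed to a single compound concentration, and assessed for percent growth 48 hours later.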 A number with no mark means an inactive call. The source made the active and inactive calls. How the source made its calls: active means growth percent below 10; inactive means the rest.

Tests used:
Experiment in all cases: NCI-60 one-dose screen, 48 h (100 = growth as untreated, 0 = no growth, -100 = all killed)
Conditions in all cases: 10 µM unless noted
T-47D breast = test system: T-47D breast
BT-549 breast = test system: BT-549 breast
MDA-MB-435 melanoma = test system: MDA-MB-435 melanoma
SW-620 colon = test system: SW-620 colon
MCF7 breast = test system: MCF7 breast
HCT-116 colon = test system: HCT-116 colon
HCC-2998 colon = test system: HCC-2998 colon
KM12 colon = test system: KM12 colon

Structure (SMILES)	growth (T-47D breast)	growth (BT-549 breast)	growth (MDA-MB-435 melanoma)	growth (SW-620 colon)	growth (MCF7 breast)	growth (HCT-116 colon)	growth (HCC-2998 colon)	growth (KM12 colon)
CC1CN(CCO)CC(C)O1 (stereo not drawn)	93%	108%	102%	102%	109%	112%	119%	101%
COc1cc(C(=O)O)c(O)c(C(C)(C)C)c1	103%	105%	104%	106%	97.4%	101%	96.7%	104%
CS(=O)(=O)c1ccc(/C=C\C(=O)O)cc1	103%	102%	101%	81.5%	95.8%	93.7%	110%	94%
CCCC1OC(c2ccco2)OCC1CC (stereo not drawn)	103%	98.3%	108%	99.1%	117%	99%	101%	103%
CC(=O)CSc1ncnc2nc[nH]c12	82%	102%	89.7%	96%	74.7%	88.7%	97.5%	123%
CCN(Cc1ccc(Cl)c(Cl)c1)c1ccc2nc(N)nc(N)c2c1C	-78% (active)	46.4%	-77.4% (active)	-78.2% (active)	-92.9% (active)	-82.4% (active)	-93.6% (active)	-92.6% (active)
O=C(c1ccc(Cl)cc1)N1CCCCC1	91.5%	105%	101%	99.8%	92.9%	99.9%	107%	106%
CC(C)Sc1ncnc2nc[nH]c12	100%	121%	97.4%	108%	98.1%	103%	108%	128%
NCCCN1CCCC1=O	115%	110%	124%	108%	104%	107%	100%	104%
CC(=O)OCC1CCC(COC(C)=O)CC1 (stereo not drawn)	93%	112%	103%	109%	90.9%	103%	91.5%	99.2%
CCOC(=O)c1c[nH][nH]c1=O	103%	106%	104%	104%	92.4%	102%	98.5%	111%
CC(=O)c1cccs1	90%	97%	109%	108%	94.6%	97.4%	98.4%	102%
CCCCCCCCCc1ccc(OC(C)=O)cc1	108%	112%	109%	102%	102%	110%	113%	106%
CNc1ccccc1C(=O)N/N=C/C=C/c1ccccc1	29.5%	47.3%	-43.1% (active)	20.2%	12.2%	21.6%	42.2%	22.2%
CC1CCC(C)(C)c2ccccc21 (stereo not drawn)	91.1%	105%	105%	115%	91.4%	95.9%	96.9%	106%
O=S(=O)(O)c1cccc2cccnc12	106%	121%	105%	94.6%	106%	100%	103%	105%
O=CNCCc1ccccc1	101%	96.5%	102%	113%	95.3%	102%	122%	131%
CN(CCCN(C)CCC1CCCCC1)CCC1CCCCC1	17.9%	39.2%	-26.1% (active)	75.2%	-47.4% (active)	47.2%	-30.1% (active)	46.7%

Structure (SMILES)	growth (T-47D breast)	growth (BT-549 breast)	growth (MDA-MB-435 melanoma)	growth (SW-620 colon)	growth (MCF7 breast)	growth (HCT-116 colon)	growth (HCC-2998 colon)	growth (KM12 colon)
CC1(C)OC2C(CO)OC(n3ccc(=O)[nH]c3=O)C2O1 (stereo not drawn)	89.4%	104%	101%	96.3%	97.7%	98.2%	102%	102%
CCOC(=O)C(=O)CC(=O)c1ccccc1	105%	109%	106%	98.4%	96.7%	97.9%	101%	96.3%
COC1OC(C(COC(C)=O)OC(C)=O)C(OC(C)=O)C(OC(C)=O)C1OC(C)=O (stereo not drawn)	103%	106%	114%	104%	96%	106%	115%	117%
COc1ccc(C(=O)/C(=N/Nc2ccccc2)c2ccc(OC)cc2)cc1	87%	103%	94.1%	93.5%	95.2%	78.5%	95.2%	90%
CC(=O)C1C(=O)C(=O)N(c2cccc([N+](=O)[O-])c2)C1=O (stereo not drawn)	101%	109%	104%	111%	94.3%	109%	85.9%	112%
O=C(Nc1ccc([N+](=O)[O-])cc1)C(=O)Nc1ccc([N+](=O)[O-])cc1	88.7%	100%	106%	96.5%	90.6%	97.3%	103%	99%
CC1=CC(=Nc2ccc(N(C)C)cc2)C=C(C)C1=O	48.5%	74.1%	75.7%	93.8%	77%	83.5%	96.1%	87.5%
N#C/C(=C\c1ccc2c(c1)OCO2)c1ccccc1	61.4%	65.2%	-1.53% (active)	41.4%	53%	53.3%	76.4%	42.8%
O=C(O)c1c[nH]c2ccccc2c1=O	89.5%	101%	107%	108%	93.9%	95%	102%	100%
O=C(O)c1ccc(OCc2ccccc2)cc1	83.7%	104%	108%	107%	96.5%	93%	101%	111%
Cc1ccc2[nH]c3ccccc3c2c1	93%	102%	101%	101%	104%	98.3%	100%	101%
S=C(NCc1ccccc1)N1CCC(CCCC2CCN(C(=S)NCc3ccccc3)CC2)CC1	71.8%	98.2%	101%	108%	82.3%	85.5%	123%	95.9%
CCCCNC(=O)c1ccc(OCC)cc1	96.1%	99.9%	103%	97.9%	88.6%	90.5%	104%	106%
CCOC(=O)C(CCC#N)(CCC#N)C(=O)OCC	112%	98%	101%	100%	91.4%	97.3%	97.6%	106%
C[n+]1c(/C=C\C=C\N2CCCCC2)sc2ccccc21	5.32% (active)	1.35% (active)	-1.72% (active)	12.5%	4.75% (active)	-24.5% (active)	14%	-11% (active)
O=C(O)c1cccc(-n2ncc(Cl)c(Cl)c2=O)c1	102%	105%	93.2%	113%	74.8%	105%	108%	77.2%
CCOc1ccc(C(=O)NCC(C)C)cc1	89.1%	98.3%	96.8%	91.7%	93.5%	101%	114%	101%
CCCc1cccc(CCC)c1NC(=O)Nc1cc(Cl)cc(Cl)c1	82.3%	86.6%	104%	123%	99.1%	91.2%	116%	101%
